Laboratory results taken from PubChem BioAssay (EPA / NIEHS).
Inconclusive results are not listed. The source holds several records for some structures; these can differ, active in one and inactive in another. Calls of active or inactive are those of the source. The calls were made as follows: active = hit-call score of the fitted dose curve at least 0.9, where 1 is the maximum; inconclusive = response in the unintended direction; inactive = score below 0.9.

Assay: ACEA_AR_antagonist_AUC_viability: ACEA Biosciences xCELLigence Real-Time Cell Analysis on Androgen Receptor Antagonism for Viability (AID 2283776);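 also: area under impedance growth curve at 80 h after dosing as viability; hits lower the growth signal relative to DMSO meaning cytotoxicity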
Procedure: ACEA_AR_antagonist is a cell-based, single-readout assay that uses 22Rv1, a human prostate cancer cell line, with measurements taken at 80 hours after chemical dosing in a 384-well plate, although TO5 and TO6 (mc0.srcf) used a 96-well plate. Differences in plate size can be ignored given data normalization.ACEA_AR_80hr is one of two assay component(s) measured or calculated from the […] assay. It is designed to make measurements of real-time cell-growth kinetics, a form of growth reporter, as detected with electrical impedance signals by Real-Time Cell Electrode Sensor (RT-CES) technology.Data from the assay component ACEA_AR_antagonist_AUC_viability was analyzed in the positive analysis fitting direction relative to DMSO as the negative control and baseline of activity. Using a type of growth reporter, loss-of-signal activity can be used to understand changes in the viability. Furthermore, this assay endpoint can be referred to as a secondary readout, because this assay has produced multiple assay endpoints where this one serves a viability function. To generalize the intended target to other relatable targets, this assay endpoint is annotated to the cell cycle intended target family, where the subfamily is cytotoxicity.
The xCELLigence system Multi-E-Plate stations were used to measure the time-dependent response to chemicals. Each compound was tested in an eight-point, 1:4 serial dilution series starting at a maximum final concentration of 100 uM. A maximum starting concentration of 0.5% DMSO was present in the 100 uM chemical samples and was diluted along with the test article dilution series. The screen was performed in biological duplicate using two separate, 96-well, E-Plates 96 for each dilution series (n = 2). Positive controls (MG132 and testosterone) and a negative control (assay media) were tested in quadruplicate on each testing plate. Then, 0.5% and 0.125% DMSO were tested in duplicates in each plate to serve as solvent controls for the 2 highest concentrations of testing compounds: 100 uM and 25 uM. Reference compounds were tested with 8 concentrations with 1:5 serial dilutions. All screening was carried out by ACEA Biosciences, Inc. (San Diego, CA). 22Rv1 cells purchased from ATCC were maintained in media supplemented with 10% fetal bovine serum (FBS). Before screening, 22Rv1 cells were preconditioned in assay medium. Cells were then detached and seeded in E-Plates 96 in assay medium. After overnight monitoring of growth once every hour, compounds were added to […] cells and remained in the medium until the end of the experiment. Cellular responses were then recorded once every 5 min for the first 5 h, and once every hour for an additional 100 h.

Row | SMILES | outcome | AC50
1 | CCCCC(=O)O | inactive | –
2 | C[Si](C)(C)N[Si](C)(C)C | inactive | –
3 | CC1=NN(c2ccc(S(=O)(=O)O)cc2)C(=O)C1N=Nc1ccccc1 (stereo not given) | inactive | –
4 | CCCCCCO | inactive | –
5 | O=C(O)c1cc(O)c2ccccc2c1O | inactive | –
6 | COc1cc(O)c(C(=O)c2ccccc2)cc1S(=O)(=O)O | inactive | –
7 | CCOC(=O)c1ccc(C)cc1 | inactive | –
8 | C1CNCCN1 | inactive | –
9 | CCCC(CC)c1ccccc1 (stereo not given) | inactive | –
10 | c1ccc(Nc2cccc3ccccc23)cc1 | – | 2400 nM (active)
11 | CC(C)(C)NC(=O)[C@H]1CC[C@H]2[C@@H]3CC[C@H]4NC(=O)C=C[C@]4(C)[C@H]3CC[C@]12C | inactive | 50000 nM (active)
12 | CCCCCC[C@@H](O)C/C=C\CCCCCCCC(=O)OCC(O)CO (stereo not given in full) | inactive | –
13 | CCCCCC(=O)OCC | inactive | –
14 | Cc1ccc([N+](=O)[O-])cc1N | inactive | –
15 | CCc1occc(=O)c1O | inactive | –
16 | CCCCCCOc1ccc(N)cc1 | inactive | –
17 | CCCCCCCCCCCCc1ccc(O)cc1 | – | 16600 nM (active)
18 | CC(=O)OC1CCCCC1C(C)(C)C (stereo not given) | inactive | –
19 | Oc1ccccc1Cc1ccccc1O | – | 1480 nM (active)
20 | CC(=O)OCc1ccccc1 | inactive | –

Row | SMILES | outcome | AC50
21 | CC(=O)OC(C)c1ccccc1 (stereo not given) | inactive | –
22 | CCC(C)(O)CCCC(C)C (stereo not given) | inactive | –
23 | CCCCCCOC(=O)CCCCC(=O)OCCCCCC | inactive | –
24 | C=C1C[C@H]2[C@@H]3C=C(C)C4=CC(=O)CC[C@]4(C)[C@H]3CC[C@]2(C)[C@@]1(OC(C)=O)C(C)=O | inactive | –
25 | CCN1CN(CC)CN(CC)C1 | inactive | –
26 | CCCCNS(=O)(=O)c1ccccc1 | inactive | –
27 | CCC[Si](OC)(OC)OC | inactive | –
28 | Cc1ccc(C)c(OCCCC(C)(C)C(=O)O)c1 | inactive | –
29 | CC(C)(C)C1CCC(=O)CC1 | inactive | –
30 | CCC1COC(=O)O1 (stereo not given) | inactive | –
31 | CCOC(=O)c1ccccc1C | inactive | –
32 | Oc1ccc(-c2ccccc2)c(Cl)c1 | – | 598 nM (active)
33 | CC(C)c1cc(C(C)C)cc(C(C)C)c1 | inactive | –
34 | CCc1cccc(C)c1N | inactive | –
35 | CCCCCCCCCCCC(=O)N(C)CC(=O)O | inactive | –
36 | CCCCCCCO | inactive | –
37 | CCCCOCCOC(=O)COc1ccc(Cl)cc1Cl | inactive | –
38 | COC(=O)c1ccccc1C | inactive | –
39 | N#Cc1ccc(C2CCCc3cncn32)cc1 (stereo not given) | inactive | –
